± gives the uncertainty stated by the source.

One assay relates to HEK293T-Rex XBP1-RLuc. The assay can be described thus: XBP1-RLuc splicing reporter activation, triplicate, relative to 500 nM thapsigargin (% of thapsigargin); higher = stronger IRE1/XBP1s reporter activation. As to conditions: 6.8 µM; 18 h; screen: confirmation. On the procedure:
(§1)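 HEK293T-Rex cells stably expressing the ERSE-firefly luciferase (BiP promoter, ATF6-preferring) or XBP1-splicing Renilla luciferase (IRE1/XBP1s) reporter, 1536-well plates, compound at 6.8 µM for 18 hr at 37 °C; luminescence read […] and expressed as % activation = 100*(compound - median DMSO)/(median 500 nM thapsigargin - median DMSO). Primary screen was single-pass; confirmation screen in triplicate (mean ± SD).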
With `O=C(NCCc1ccccc1)c1cc(-c2cccs2)on1`, the “XBP1-RLuc splicing reporter activation” value was determined as 5.58 ± 1. On the same count and under the same terms, the result for `O=[N+]([O-])c1ccc2nc(/C=C/c3ccccc3)[nH]c2c1` reads 1.8 ± 0.81; that for `CCOc1cccc(C(=O)Nc2ccc(Br)cn2)c1`, 2.81 ± 1.5; that for `CCCNc1ccnc(N2CCc3ccccc3C2)n1`, -1.35 ± 0.17.

For the molecule `O=C(N/N=C/c1cccc(Cl)c1Cl)c1ccccc1O`, the “XBP1-RLuc splicing reporter activation” value was 6.36 ± 0.63.

A further assay concerns HEK293T-Rex ERSE-FLuc. As to the kind of experiment: ERSE-FLuc reporter activation, triplicate confirmation, relative to 500 nM thapsigargin (% of thapsigargin); higher = stronger ATF6/ERSE reporter activation. To be noted: 6.8 µM; 18 h; screen: confirmation. On the procedure:
as §1
As to `COc1ccc2[nH]c3c(N4CCCCC4)ncnc3c2c1`, the ERSE-FLuc reporter activation is 28.3 ± 2.6. Same read-out and setting: the same measure for `O=C(CC(=O)Nc1ccc2nc3n(c(=O)c2c1)CCCCC3)NCc1ccco1`: 28 ± 11; for `COc1cccc(/C=N/NC(=O)c2n[nH]c3c2CCCC3)c1`: 31.5 ± 1.1; for `Oc1ccc(/C=N/Nc2cccc3cccnc23)cc1O`: 33.1 ± 4.8.

For `Cc1ccc(O)c(NC(=S)NC(=O)/C=C/c2ccco2)c1`, the ERSE-FLuc reporter activation is 27 ± 5.2.

Turning to `N#CC1=C(N)Oc2c(ccc3ccccc23)C1c1ccccc1` (stereo not given), the ERSE-FLuc reporter activation stood at 27.3 ± 3.3.

As for `Nc1ccc2nc(-c3ccc(Br)cc3)[nH]c2c1`, the ERSE-FLuc reporter activation was 36.7 ± 10. Same read-out and setting: the same measure for `Cc1ccc(O)c(-c2cc(C(F)(F)C(F)F)no2)c1`: 37.1 ± 3.1; for `COC(=O)c1ccc2c(COC(C)=O)c(OC(C)=O)ccc2c1COC(C)=O`: 113 ± 10. Same read-out and setting: the same measure for `Cc1cc(C)nc(/N=C(\N)Nc2ccc(OCCC(C)C)cc2)n1`: 58.2 ± 6.3. Still for that read-out and setting: the same measure for `Oc1cccc(Nc2nc(-c3ccc(O)c(O)c3)cs2)c1`: 26.1 ± 6.7; for `O=C(COC(=O)c1cc(O)c(O)c(O)c1)Nc1ccc(Br)cc1F`: 57.9 ± 11. `CCOc1ccc(/C=C(\C#N)c2[nH]nc(N)c2C#N)cc1OCC` returned an ERSE-FLuc reporter activation of 26.7 ± 5.5. `CCCNC(=O)c1ccc2nc(-c3ccc4[nH]ccc4c3)sc2c1` came in with an ERSE-FLuc reporter activation of 33.4 ± 9.7.

Consider `COc1cc(/C=C/c2ccc(O)c(OC)c2)ccc1O`, for which the ERSE-FLuc reporter activation is 35.9 ± 9.1.

For the origin of these results see the supplement of paper PMC4954754.
